# Compound activity: PubChem BioAssay, several laboratories
# Sampled rows, rich in hits. Any-hit rate of the full collection: about 4.7%.
# TROY signal inh: inhibitors of TROY-driven NF-kB signaling, primary screen, Q293 LMP1-TROYcd cells, NF-kB luciferase, uHTS; Q293 LMP1-TROYcd NF-kB luciferase reporter, 4 h; inhibition, % at 10 µM; hit rate 0.98% among 360,000; AID 1347056, 2019;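 active = compounds whose plate-normalised and pattern-corrected inhibition of the luciferase reporter signal at the single screening dose is 50% or more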
# TWEAK Fn14 block: inhibitors of TWEAK-Fn14 signaling, primary screen, luciferase reporter cells, uHTS. TWEAK-stimulated Fn14 reporter cells, luciferase luminescence, 8 h. inhibition, % at 10 µM. hit rate 2% among 360,000; in the data active = inhibition above about 50%
# EBV LMP1 NFkB: EBV LMP1-driven NF-kappaB luciferase reporter inhibitors, primary screen, cell-based, luminescence, single point; LMP1-induced NF-kappaB luciferase reporter cells; inhibition, % at 12.5 µM; hit rate 0.69% among 350,000; AID 504558, 2011; in the data active = inhibition above about 41%; inconclusive = no clear call, values can overlap the other calls
# HSF1 activator: HSF-1 activators, primary screen, NIH3T3-HGL cells, MG132 stress, luminescence, single point; activation, % at 9 µM; NIH3T3-HGL HSF-1 luciferase reporter, 8 h; 100% = twice DMSO control signal; hit rate 1.7% among 300,000; AID 504408, 2011;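 active = mean replicate activation of at least 50% with a set share of replicates each reaching 50%; inconclusive = only one of those two conditions met; inactive = mean below 50% and too few replicates reaching it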
# HSF1 inhib: HSF1 inhibitors in luciferase reporter cells, primary screen, cell-based, NIH3T3, luminescence | activity change, negative = inhibition, % at 7.5 µM (by protocol) | NIH3T3-HGL HSE-luciferase, MG132-induced, luminescence 8 h; stronger effect = lower value | hit rate 0.77% among 300,000;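 active = more than half of replicate wells show activity change below -50%, luminescence cut by over half; inconclusive = some wells, but at most half, below -50%; inactive = no replicate well below -50%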;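 note: luciferase reports HSF-1 transcriptional activity via heat shock element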
# HSP90 inh: HSP90 inhibitors, primary screen, cell lysate, luminescence. Heat shock protein HSP 90 (rabbit reticulocyte lysate; luciferase refolding). Rabbit reticulocyte lysate, luciferase refolding luminescence, 3 h. inhibition, % at 5.6 µM. hit rate 0.91% among 290,000. AID 1789, 2009;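 active = inhibition above the screen-wide mean plus 3 SD, computed separately per campaign, cut at about 16% in these data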;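 note: inhibitors lower the luminescence because luciferase stays unfolded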
# Hits are given with their value; - = inactive; ? = inconclusive; . = no result shown.
SMILES,TROY signal inh,TWEAK Fn14 block,EBV LMP1 NFkB,HSF1 activator,HSF1 inhib,HSP90 inh
CS(=O)(=O)c1nc(-c2cccs2)cc(C(F)(F)F)n1,.,.,.,-,-90,-
O=C(Nc1ccc(N2CCOCC2)c(Cl)c1)c1cccnc1Cl,-,-,-,-,-,-
CC1(C)CC(=O)C2=C(C1)OC(N)=C(C#N)C2c1ccccc1 (stereo not given),-,-,-,-,-54,-
CCc1ccc(NC(=O)C2C3CCC(O3)C2C(=O)O)cc1 (stereo not given),-,-,-,-,-70,-
COc1ccc(OCCSc2nc3ccccc3n2CC(=O)O)cc1,-,-,-,-,-,-
COc1ccccc1CN1CC(C(=O)NCCc2ncccc2C)CCC1=O (stereo not given),-,-,-,79,-,-
COc1cc(OC)c(OC)cc1/C=C1\CC(C)C/C(=C\c2cc(OC)c(OC)cc2OC)C1=O (stereo not given),-,63.7,-,-,-,-
CCOC(=O)C1(C)CCN1C(=O)COc1ccc(C(C)(C)C)cc1 (stereo not given),-,-,.,.,.,.
Cc1ccc2nc(-c3sc4nc(C)ccc4c3N)[nH]c2c1,-,71.2,-,-,-,-
COc1ccc(C(O)c2nc(-c3cccc(CO)c3)cs2)cc1 (stereo not given),-,-,.,.,.,.
Cc1ccc(S(=O)(=O)NCc2ccccc2)cc1C(=O)NCc1ccncc1,-,-,-,.,.,.
C[C@@H]1CN([C@@H](C)CO)C(=O)c2cc(Br)cnc2O[C@H]1CN(C)S(=O)(=O)c1cccs1,-,-,-,.,.,.
CC(=O)Nc1ccc(/C=C/C(=O)c2ccc3c(c2)OCCO3)cc1,-,-,-,-,-,-
COc1ccc([C@H]2CC(=O)C=C(c3cc(Cl)ccc3C)C2)cc1,-,-,-,.,.,.
CCOC(=O)CSC1=C(C#N)C(c2ccccc2C)C2=C(CCCC2=O)N1 (stereo not given),-,-,-,-,-85.2,-
O=C(Cc1ccc(F)cc1)Nc1nnc(SCC(=O)N2CCCCC2)s1,-,-,-,-,-,-
CC(=O)Nc1ccc(NC(=O)CSc2nnc(N)n2-c2ccccc2)cc1,-,-,-,.,.,.
CC(C)(C)c1ccc(/C=C(\C#N)C(=O)Nc2ccccn2)cc1,-,-,-,-,-59.1,-
Nc1[nH]c(C(=O)c2ccccc2)c(-c2c(F)cccc2F)c1C(=O)c1ccc(Cl)c(Cl)c1,-,-,.,.,.,.
CCOC(=O)c1cccc(N2C(=O)C3C(C2=O)C2C=CC3C23CC3)c1 (stereo not given),.,88.5,-,-,-,-
CCC(C)[C@H](NC(=O)OC(C)(C)C)C(=O)NCC1CCC(C(=O)N[C@@H](Cc2ccccc2)C(=O)O)CC1 (stereo not given in full),-,-,-,-,-,-
COc1cc(NC(=O)c2cc(-c3ccccc3)nc3c2cnn3C(C)C)cc(OC)c1OC,-,55,-,.,.,.
CCCS(=O)(=O)N1CCCC(C(=O)NCCCN(CC)c2cccc(C)c2)C1 (stereo not given),-,-,-,55.5,-,-
COc1ccc(CNC(=O)C(c2ccc(C)o2)N(C(=O)c2snc(C(N)=O)c2N)c2ccccc2OC)cc1 (stereo not given),-,-,-,58,-,-
COc1ccc(N2Cc3ccccc3C2=O)cc1,-,-,80.6,54.2,-,-
SMILES,TROY signal inh,TWEAK Fn14 block,EBV LMP1 NFkB,HSF1 activator,HSF1 inhib,HSP90 inh
CC(C)(C)NC(=O)C(c1ccncc1)N(Cc1ccc(F)cc1)C(=O)c1ccc(-c2ccccc2)[nH]1 (stereo not given),-,-,-,87,-,-
O=C1c2cccc3c([N+](=O)[O-])ccc(c23)C(=O)N1Cc1cccnc1,64.2,-,-,-,-,-
CCNC(=O)C1(C)CCN(C(=O)c2ccc(C(F)(F)F)cc2)C1 (stereo not given),-,-,.,.,.,.
O=C(NC(=S)Nc1ccc2ncccc2c1)c1ccccc1,63.8,-,-,-,-,-
CC1(C)CC(=O)C(=Cc2cn(-c3ccccc3)nc2-c2ccccc2)C(=O)C1,-,-,-,147,-,.
COc1ccc(CN2CCC(n3nccc3NC(=O)C3CC3)CC2)cc1O,-,-,-,-,-,-
CCOC(=O)c1sc2nc(OCc3cccnc3)cc(C)c2c1N,-,-,.,.,.,.
NNc1nc2cc3c(cc2s1)OCCO3,-,53,-,-,-,-
O=C(N/N=C/c1ccc(O)c(O)c1)c1ccc(-n2cnnn2)cc1,-,-,-,.,.,.
C[C@@H]1CN([C@@H](C)CO)C(=O)c2cc(NS(=O)(=O)c3ccc(F)cc3)ccc2O[C@@H](C)CCCCO[C@H]1CN(C)C(=O)NC1CCCCC1,-,-,-,.,.,.
Cc1cccc(S(=O)(=O)N2CCCc3ccccc32)c1,-,-,48.0,-,-,-
CC1(C)CC(=O)C(C2C3=C(CC(C)(C)CC3=O)Oc3ccccc32)C(=O)C1 (stereo not given),-,-,-,-,-,-
O=C(CCS(=O)(=O)c1ccc(Br)cc1)NCc1cccs1,-,-,-,-,-,17
ClC(Cl)(Cl)c1nc2ccccc2n2nncc12,-,-,-,208,-,-
CC(=O)Oc1ccc2c(=O)c(-c3nc4ccccc4s3)coc2c1,53,83,-,-,-,-
CCCc1nnc(NC(=O)CNc2ccc(F)cc2)s1,.,81,-,-,-,-
COc1ccc(OCCNC(=O)c2ccc3nc(C)c(N(C)C(=O)CCc4ccccc4)n3c2)cc1,-,-,.,.,.,.
CC(=O)Nc1cccc(C(=O)/C=C/c2ccc(C)cc2)c1,-,70.7,-,-,-,-
CCc1ccc(NC(=O)c2cnn(-c3ccccc3)c2C)cc1,-,-,-,57,-,-
C#CCOCCOCCOCCNc1nc(N2CCN(C(=O)CCCCCCCCCCNC(=O)Cn3cc(CCCCCN)nn3)CC2)nc(N2CCN(C(=O)CCCCCCCCCCNC(=O)Cn3cc(C[C@@H](C)O)nn3)CC2)n1,-,-,-,.,.,.
O=C(N/N=C/c1ccc2cccnc2c1)c1ccco1,-,52,-,-,-,-
Cc1[nH]c2ccccc2c1C(=O)CSc1ccccc1,-,-,-,-,-,-
O=C(CSc1cccs1)Nc1ccc2ccccc2c1,-,-,-,57,-,-
O=C(Cc1cccc(F)c1)Nc1ccc2c(c1)CCC2,-,-,-,-,-,-
c1ccc(CNc2nc3ccccc3n3cnnc23)cc1,-,-,-,-,-,16
O=C(Nc1ccc(Cl)cc1)c1ccc2sc([C@@H]3O[C@H](CO)[C@@H](O)[C@H]3O)nc2c1,-,-,.,.,.,.
CN1CCN(C(=O)c2ccc(Cc3cn(C)c4ccccc34)nc2)CC1,-,-,.,.,.,.
CCOC(=O)N1CCC(N2C(=O)c3ccccc3C2Nc2ccc3c(c2)OCCO3)CC1 (stereo not given),65,85,-,-,-69,-
CC(C)c1cccc(-c2csc(C(C)(O)c3ccncc3)n2)c1 (stereo not given),-,-,.,.,.,.
